Source: the supplement of paper PMC6607015
Where a name gives a salt, the structure may show the parent alone.

Tests used:
Conditions in all cases: compound concentration in added solution (µM; 5 µl added to 20 µl cells): 10; 18 h
[1] = tested on: A431; assay: LBPA endosome anti-LBPA integrated intensity (sum per cell), Z-score; higher = more LBPA staining
Outline: (§1)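 HeLa MZ or A431 cells (3,500/well in 20 µl) were seeded onto 5 µl of 10 µM compound solution in duplicate 384-well imaging plates, incubated 18 h, then fixed in 4% PFA. Cells were stained with 6C4 anti-LBPA antibody, filipin, propidium iodide and CellTracker green, and four 20× images were taken per well. MetaXpress segmentation gave per-cell integrated LBPA or filipin intensity, either whole-cell or within LBPA endosomes. Values are Z-scores normalised in AcuityXpress.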

[2] = tested on: HeLa MZ; assay: as above
Outline: as §1

[3] = tested on: A431; assay: whole-cell filipin (free cholesterol) integrated intensity, Z-score; higher = more cholesterol staining
Outline: as §1

[4] = tested on: HeLa MZ; assay: as above
Outline: as §1

[5] = tested on: A431; assay: filipin (cholesterol) integrated intensity within LBPA endosomes, Z-score; higher = more cholesterol in LBPA endosomes
Outline: as §1

[6] = tested on: HeLa MZ; assay: as above
Outline: as §1

Row | SMILES | LBPA endosome anti-LBPA integrated intensity (z-score) [1] | LBPA endosome anti-LBPA integrated intensity (z-score) [2] | whole-cell filipin (z-score) [3] | whole-cell filipin (z-score) [4] | filipin (z-score) [5] | filipin (z-score) [6]
1 | C=CC1=C(C(=O)O)N2C(=O)[C@@H](NC(=O)/C(=N\O)c3csc(N)n3)[C@H]2SC1 [Cefdinir] | -0.422 | -0.414 | -0.315 | -0.322 | -0.385 | -0.46
2 | CN[C@@H]1[C@@H](O)[C@@H](O[C@@H]2[C@@H](O)[C@H](O[C@H]3OC(CN)=CC[C@H]3N)[C@@H](N)C[C@H]2N)OC[C@]1(C)O [Sisomicin sulfate] | -0.541 | -0.481 | -0.622 | -0.546 | -0.517 | -0.45
3 | C[C@H]1NC(=O)NC1=O [Methylhydantoin-5-(D)] | -0.487 | -0.363 | -0.289 | -0.267 | -0.458 | -0.381
4 | CCN(Cc1ccncc1)C(=O)C(CO)c1ccccc1 (centres undefined) [Tropicamide] | -0.503 | -0.535 | -0.78 | -0.974 | -0.52 | -0.592
5 | CC(C)NC[C@@H](O)COc1cccc2ccccc12 [(R)-Propranolol hydrochloride] | 0.16 | 1.45 | 0.468 | -0.0727 | 0.133 | 0.265
6 | C/C(=C(\CCOP(=O)(O)O)SC(=O)c1ccccc1)N(C=O)Cc1cnc(C)nc1N [Benfotiamine] | -0.532 | -0.653 | -0.469 | -0.157 | -0.411 | -0.31
7 | CCOc1nc2cccc(C(=O)O)c2n1Cc1ccc(-c2ccccc2-c2nnn[nH]2)cc1 [Candesartan] | -0.346 | 0.346 | 0.0521 | 0.386 | -0.389 | -0.218
8 | NCC[C@H](O)C(=O)N[C@@H]1C[C@H](N)[C@@H](O[C@H]2O[C@H](CN)[C@@H](O)[C@H](O)[C@H]2O)[C@H](O)[C@H]1O[C@H]1O[C@H](CO)[C@@H](O)[C@H](N)[C@H]1O [Amikacin hydrate] | -0.71 | -0.821 | -1.06 | -0.44 | -0.672 | -0.666
9 | COc1ccccc1OCC(O)COC(N)=O (centres undefined) [Methocarbamol] | -0.567 | -0.641 | -0.741 | -0.777 | -0.492 | -0.501
10 | O=C(O)/C=C/c1ccc(Cn2ccnc2)cc1 [Ozagrel hydrochloride] | -0.373 | 0.0325 | 0.164 | 0.704 | -0.284 | -0.0855
11 | O=C1CC2(CCCC2)CC(=O)N1CCCCN1CCN(c2ncccn2)CC1 [Buspirone hydrochloride] | -0.302 | -0.586 | 0.536 | 0.427 | -0.00788 | 0.293
12 | CC[C@H]1OC(=O)[C@H](C)[C@@H](O[C@H]2C[C@@](C)(OC)[C@@H](O)[C@H](C)O2)[C@H](C)[C@@H](O[C@@H]2O[C@H](C)C[C@H](N(C)C)[C@H]2O)[C@](C)(O)C[C@@H](C)CN(C)[C@H](C)[C@@H](O)[C@]1(C)O [Azithromycin] | 4.39 | 1.79 | 0.331 | 0.115 | 1.25 | 1.45
13 | Clc1ccc(CO/N=C(\Cn2ccnc2)c2ccc(Cl)cc2Cl)c(Cl)c1 [Oxiconazole Nitrate] | 0.391 | 1.11 | 1.4 | 1.62 | 0.64 | 0.784
14 | CN(C(=O)C(Cl)Cl)c1ccc(OC(=O)c2ccco2)cc1 [Diloxanide furoate] | -0.565 | -0.529 | -0.629 | -0.7 | -0.498 | -0.517
15 | CC(C)(C)NC(=O)[C@@H]1C[C@@H]2CCCC[C@@H]2CN1C[C@@H](O)[C@H](Cc1ccccc1)NC(=O)[C@H](CC(N)=O)NC(=O)c1ccc2ccccc2n1 [Saquinavir mesylate] | 0.938 | 0.684 | 1.12 | 0.276 | 0.903 | 0.906
16 | N=C(N)NS(=O)(=O)c1ccc(N)cc1 [Sulfaguanidine] | -0.422 | -1.14 | -0.502 | -0.128 | -0.444 | -0.493
17 | N=C(N)N/N=C/c1c(Cl)cccc1Cl [Guanabenz acetate] | 2.17 | 0.543 | 1.23 | -0.116 | 1.62 | 0.458
18 | COCCOC(=O)C1=C(C)NC(C)=C(C(=O)OC(C)C)C1c1cccc([N+](=O)[O-])c1 (centres undefined) [Nimodipine] | -0.345 | 0.468 | 0.0525 | 0.629 | -0.323 | -0.286
19 | CC(=O)[C@H]1CC[C@H]2[C@@H]3C[C@H](C)C4=CC(=O)CC[C@]4(C)[C@H]3[C@@H](O)C[C@]12C [Medrysone] | 1.76 | 1 | 0.12 | 0.163 | 0.432 | 0.0722
20 | NS(=O)(=O)c1cc2c(cc1Cl)N=C(CSCc1ccccc1)NS2(=O)=O [Benzthiazide] | -0.596 | -0.997 | -0.0125 | -0.328 | -0.513 | -0.593
21 | CC(O)(P(=O)(O)O)P(=O)(O)O [Etidronic acid, disodium salt] | -0.428 | -0.376 | -0.14 | -0.368 | -0.461 | -0.4
22 | CCN(CC)CCNC(=O)c1cc(Cl)c(N)cc1OC [Metoclopramide monohydrochloride] | -0.305 | 1.1 | -0.595 | -0.234 | -0.404 | 0.279
23 | O=C(Nc1cccc2c(=O)cc(-c3nnn[nH]3)oc12)c1ccc(OCCCCc2ccccc2)cc1 [Pranlukast] | -0.507 | -1.1 | -0.413 | -0.657 | -0.501 | -0.637
24 | Cc1cc(C(C)(C)C)cc(C)c1CC1=NCCN1 [Xylometazoline hydrochloride] | -0.127 | 0.671 | 0.316 | 0.463 | 0.0924 | 0.303
25 | CN1CCOC(c2ccccc2)c2ccccc2C1 (centres undefined) [Nefopam hydrochloride] | -0.544 | -0.0559 | -0.752 | -0.617 | -0.509 | -0.197

Row | SMILES | LBPA endosome anti-LBPA integrated intensity (z-score) [1] | LBPA endosome anti-LBPA integrated intensity (z-score) [2] | whole-cell filipin (z-score) [3] | whole-cell filipin (z-score) [4] | filipin (z-score) [5] | filipin (z-score) [6]
26 | COc1ccccc1O [Guaiacol] | -0.278 | 0.0632 | 0.299 | -0.2 | -0.335 | -0.255
27 | CCn1cc(C(=O)O)c(=O)c2cnc(N3CCCC3)nc21 [Piromidic acid] | -0.472 | -0.684 | -0.293 | 0.123 | -0.374 | -0.418
28 | CC(=O)CC(c1ccc([N+](=O)[O-])cc1)c1c(O)c2ccccc2oc1=O (centres undefined) [Acenocoumarol] | -0.507 | -0.33 | -0.704 | -0.387 | -0.49 | -0.482
29 | Nc1ccc(S(=O)(=O)Nc2ncccn2)cc1 [Sulfadiazine] | -0.494 | -0.985 | -0.718 | -0.987 | -0.481 | -0.62
30 | CNC(C)CCC=C(C)C (centres undefined) [Isometheptene mucate] | -0.484 | -0.292 | 0.117 | -0.234 | -0.458 | -0.578
31 | COC1=C(OC)C(=O)C(CCCCCCCCCCO)=C(C)C1=O [Idebenone] | -0.691 | -0.73 | -0.893 | -0.402 | -0.585 | -0.582
32 | CCCC(CCC)C(=O)O [Valproic acid] | -0.476 | 1.11 | 0.263 | 2.69 | -0.401 | -0.484
33 | CC(=O)[C@H]1CC[C@H]2[C@@H]3CCC4=CC(=O)CC[C@]4(C)[C@H]3CC[C@]12C [Progesterone] | 2.4 | 0.628 | 1.62 | 0.873 | 2.26 | 0.759
34 | CC(=O)Nc1ccc(OCC(O)CNC(C)C)cc1 (centres undefined) [Practolol] | -0.578 | -0.861 | -0.908 | -0.531 | -0.573 | -0.506
35 | Nc1c2c(nc3ccccc13)CCCC2 [Tacrine hydrochloride] | 0.535 | 0.705 | -0.59 | 0.0516 | 0.0216 | 0.583
36 | CC(=O)SCC(Cc1ccccc1)C(=O)NCC(=O)OCc1ccccc1 (centres undefined) [Racecadotril] | -0.747 | -1.18 | -0.139 | -0.415 | -0.589 | -0.468
37 | C#C[C@]1(O)CC[C@H]2[C@@H]3CCc4cc(O)ccc4[C@H]3CC[C@@]21C [Ethinylestradiol] | -0.522 | -1.4 | -0.139 | -0.678 | -0.442 | -0.49
38 | CN(CCOc1ccc(CC2SC(=O)NC2=O)cc1)c1ccccn1 (centres undefined) [Rosiglitazone Hydrochloride] | -0.367 | 0.286 | 0.193 | 0.897 | -0.277 | -0.0127
39 | CCN(CC)CCOC(=O)c1ccc(N)cc1 [Procaine hydrochloride] | -0.324 | 0.381 | -1.04 | -0.86 | -0.492 | -0.418
40 | NS(=O)(=O)c1cc2c(cc1Cl)NC(CC1CCCC1)NS2(=O)=O (centres undefined) [Cyclopenthiazide] | -0.58 | -0.971 | -0.203 | -0.467 | -0.442 | -0.628
41 | O=c1n(CCCN2CCN(c3cccc(Cl)c3)CC2)nc2ccccn12 [Trazodone hydrochloride] | 0.505 | 2.35 | 0.713 | 1.12 | 0.872 | 1.04
42 | COc1c(N2C[C@@H]3CCCN[C@@H]3C2)c(F)cc2c(=O)c(C(=O)O)cn(C3CC3)c12 [Moxifloxacin] | -0.595 | -1.37 | -0.138 | -0.0544 | -0.469 | -0.207
43 | Nc1nc(O)c2ncn(CCC(CO)CO)c2n1 [Penciclovir] | -0.596 | -1.08 | -0.223 | 0.234 | -0.512 | -0.438
44 | CC(=O)NCCCS(=O)(=O)O [Acamprosate calcium] | -0.335 | 0.472 | -0.555 | -0.465 | -0.407 | -0.547
45 | O=C(NCCNCC(O)COc1ccc(O)cc1)N1CCOCC1 (centres undefined) [Xamoterol hemifumarate] | -0.337 | -0.849 | -0.403 | -0.263 | -0.407 | -0.533
46 | C[C@H]1c2cccc(O)c2C(=O)C2=C(O)[C@]3(O)C(=O)C(C(N)=O)=C(O)[C@@H](N(C)C)[C@@H]3[C@@H](O)[C@@H]21 [Doxycycline hydrochloride] | -0.633 | -1.71 | -0.0102 | -0.552 | -0.531 | -0.743
47 | CNCCc1ccccn1 [Betahistine mesylate] | -0.418 | -0.427 | -0.443 | -0.285 | -0.457 | -0.6
48 | O=C1C(CC[S+]([O-])c2ccccc2)C(=O)N(c2ccccc2)N1c1ccccc1 (centres undefined) [Sulfinpyrazone] | -0.368 | 0.025 | 0.303 | -0.59 | -0.319 | -0.446
49 | O=C(Nc1ccccc1)OCC(CN1CCCCC1)OC(=O)Nc1ccccc1 (centres undefined) [Diperodon hydrochloride] | 1.44 | 2.96 | 0.922 | -0.386 | 1.23 | 1.1
